Measurements taken from the supplement of paper PMC10646978.
± gives the standard deviation.

What was measured:
Details in all cases: modulator concentration 10 µM
[1] = system: RAW-Dual (murine macrophage reporter line); experiment: NF-kB reporter (SEAP) activity fold change vs agonist alone; higher = enhanced NF-kB activity
How it was run: (§1)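 In 384-well plates holding 50 000 RAW-Dual murine macrophage reporter cells per well, compound at 10 μM final was pre-incubated for 1 hour at 37 °C, after which a PRR agonist was added overnight. Supernatant SEAP read with QUANTI-Blue at 620 nm absorbance reported NF-κB, and Lucia luciferase read with QUANTI-Luc luminescence reported IRF. Fold change values come from dividing each reporter signal by the mean of agonist-only control wells on the same plate, averaged over replicate plates with propagated errors.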

[2] = system: RAW-Dual (murine macrophage reporter line); experiment: IRF reporter (Lucia luciferase) activity fold change vs agonist alone; higher = enhanced IRF activity
How it was run: as §1

[3] = system: RAW-Dual (murine macrophage reporter line); experiment: viability score (confluency relative to resting cells, overnight) (fraction); higher = more viable, active = viable (0.7 or more)
How it was run: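 Two confluency masks, generated with IncuCyte software over all imaged wells, were applied to IncuCyte images of RAW-Dual macrophages. The cells, in 384-well plates, had been exposed overnight to 10 μM final compound. The viability score is confluency as a fraction of resting cells, and a compound met the cutoff only with both masks above 70% of resting cells.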

[4] = agonist: CpG ODN 1826 0.5 ug/mL

Structure (SMILES)	NF-kB reporter [1, 4]	NF-kB reporter ([1]; agonist: LPS 0.1 ug/mL)	NF-kB reporter ([1]; agonist: MPLA […])	IRF reporter ([2]; agonist: 3'3'-cGAMP 10 ug/mL)	IRF reporter ([2]; agonist: LPS 0.1 ug/mL)	IRF reporter ([2]; agonist: MPLA […])	viability score [3]
COc1ccc(C(=O)N2CC(n3cc(CN4CCCC4=O)nn3)C2)cc1F	1.19 ± 0.1	1.01 ± 0.077	1 ± 0.045	1.05 ± 0.088	1.01 ± 0.067	0.952 ± 0.14	0.999 (active)
COc1ccc(C=Nn2cnnc2)cc1COc1cc(C)c(Cl)cc1C(C)C	0.854 ± 0.088	0.761 ± 0.04	0.984 ± 0.095	1.21 ± 0.11	1.03 ± 0.06	1.3 ± 0.11	0.995 (active)
O=C(NC1CCCCC1)c1cccc(C(F)(F)F)c1	0.851 ± 0.31	1.09 ± 0.14	1 ± 0.12	0.775 ± 0.033	1.15 ± 0.16	1.47 ± 0.3	0.997 (active)
OCCN(CCO)CC(O)Cn1c2ccc(Cl)cc2c2cc(Cl)ccc21 (stereo not drawn)	0.232 ± 0.013	0.503 ± 0.042	0.407 ± 0.024	0.695 ± 0.032	2.78 ± 0.18	1.52 ± 0.18	0.0946 (inactive)
COC(=O)C1C(c2ccccc2)C(C(=O)Oc2ccc(C(C)=O)cc2)C1c1ccccc1 (stereo not drawn)	0.895 ± 0.069	0.939 ± 0.046	1.16 ± 0.1	0.908 ± 0.06	1.17 ± 0.1	1.28 ± 0.15	1.02 (active)
Clc1ccccc1C=NNc1nc(-c2ccccc2)cc(-c2ccccc2)n1	1.15 ± 0.11	1.1 ± 0.073	1.79 ± 0.07	1.2 ± 0.23	1.04 ± 0.065	1.65 ± 0.29	1 (active)
CC[C@@]1(O)C(=O)OCc2c1cc1n(c2=O)Cc2cc3c(CN(C)C)c(O)ccc3nc2-1.Cl	2.27 ± 0.11	1.41 ± 0.12	2.16 ± 0.11	2.12 ± 0.15	2.89 ± 0.17	3.26 ± 0.26	0.725 (active)
O=C(Nc1cccc(Cl)c1Cl)c1cc2nc(-c3ccco3)cc(C(F)(F)F)n2n1	0.9 ± 0.054	1.01 ± 0.08	0.918 ± 0.055	0.864 ± 0.029	1.25 ± 0.082	1.21 ± 0.16	1 (active)
Cc1ccc(CCNc2ccccc2C)cn1	1.05 ± 0.084	0.931 ± 0.11	1.2 ± 0.12	1 ± 0.067	1.35 ± 0.21	1.73 ± 0.39	0.993 (active)
CCCOc1ccc(C(=O)OCCN(CC)CC)cc1N.Cl	0.857 ± 0.14	1.03 ± 0.1	0.928 ± 0.077	1.01 ± 0.044	1.2 ± 0.19	1.44 ± 0.15	1 (active)
CC12CC3CC(C)(C1)CC(N)(C3)C2.Cl	0.831 ± 0.1	0.892 ± 0.086	0.855 ± 0.074	1.24 ± 0.056	1.2 ± 0.099	1.14 ± 0.095	0.978 (active)
N#CC(=Cc1cc(Cl)ccc1OCc1c(F)cccc1Cl)c1nn(CCO)c(N)c1C#N	1.37 ± 0.12	1.19 ± 0.072	0.806 ± 0.063	0.497 ± 0.03	0.931 ± 0.11	0.787 ± 0.049	0.164 (inactive)
Cc1c(OCC(=O)OC(C)C)ccc2c3c(c(=O)oc12)CCCC3	0.794 ± 0.063	0.883 ± 0.14	1.21 ± 0.12	0.949 ± 0.086	1.49 ± 0.095	1.71 ± 0.24	1.01 (active)
CCN1C(C)=C(C(=O)OC)C(c2ccc([N+](=O)[O-])cc2)C(C(=O)OC)=C1C	1.17 ± 0.11	0.868 ± 0.079	0.991 ± 0.049	0.981 ± 0.037	0.954 ± 0.044	0.961 ± 0.1	0.994 (active)
Clc1ccc(Nc2nnc(Cc3ccncc3)c3ccccc23)cc1 [Prestw-1358]	0.987 ± 0.056	1.07 ± 0.069	0.85 ± 0.07	0.785 ± 0.028	1.08 ± 0.069	1.1 ± 0.11	0.997 (active)
O=C(CCc1csc(NC(=O)c2ccco2)n1)Nc1ccc(Cl)cc1	0.9 ± 0.069	0.87 ± 0.071	0.973 ± 0.097	0.883 ± 0.045	1.44 ± 0.23	1.55 ± 0.43	0.974 (active)
Nc1ncnc2c1ncn2[C@@H]1O[C@H](COP(=O)(O)O)[C@@H](O)[C@H]1O [Prestw-356]	1.37 ± 0.16	1.09 ± 0.11	1.23 ± 0.12	1.32 ± 0.069	1.21 ± 0.16	1.36 ± 0.28	1.03 (active)
CSCCC(NC(C)=O)C(=O)N1CCc2nc3ccc(Cl)cn3c(=O)c2C1 (stereo not drawn)	1.42 ± 0.35	0.918 ± 0.047	1.06 ± 0.12	1.01 ± 0.043	1.24 ± 0.17	1.29 ± 0.21	0.986 (active)
Cc1cc(C)c(NC(=O)COc2ccc(C)cc2C(C)(C)C)c(C)c1	0.975 ± 0.13	0.975 ± 0.06	0.962 ± 0.11	0.953 ± 0.029	1.14 ± 0.19	1.01 ± 0.23	1.01 (active)
O=C(O)C1C(c2ccccc2)C(C(=O)OCc2ccccc2)C1c1ccccc1 (stereo not drawn)	0.926 ± 0.089	1.09 ± 0.062	1.05 ± 0.079	1.03 ± 0.078	1.24 ± 0.087	1.03 ± 0.076	1.01 (active)
COc1ccccc1NS(=O)(=O)c1cc2c3c(c1)CC(=O)N3CCC2	0.967 ± 0.088	1.03 ± 0.096	1.07 ± 0.071	0.992 ± 0.035	1.09 ± 0.15	0.871 ± 0.11	1.01 (active)
O=C1Nc2ccc(Cl)cc2[C@@](C#CC2CC2)(C(F)(F)F)O1	0.352 ± 0.029	0.486 ± 0.024	0.631 ± 0.02	0.964 ± 0.056	0.715 ± 0.092	1.47 ± 0.2	0.114 (inactive)
COc1ccccc1-n1ncc2c(C)nnc(SCC(=O)NCc3ccccc3Cl)c21	0.739 ± 0.33	0.987 ± 0.077	0.761 ± 0.19	0.781 ± 0.13	0.882 ± 0.15	0.781 ± 0.15	0.944 (active)
CCOC(=O)N1CCN(C(=O)C2CCN(Cc3ccc(C)o3)CC2)CC1	0.941 ± 0.15	1.04 ± 0.089	0.98 ± 0.08	1.02 ± 0.051	1.26 ± 0.3	1.41 ± 0.3	0.991 (active)
